# Experimental data as given in PubChem BioAssay AID602447 (National Center for Advancing Translational Sciences (NCATS), 2012).
# Inconclusive results are not listed. The source made the active and inactive calls. The rule behind the calls is not given here.
# Biological target: Beta-2 adrenergic receptor (Homo sapiens) (UniProt P07550)
# Assay: qHTS for antagonists of the Thyroid Stimulation Hormone Receptor: Hit Validation with Beta-2 Adrenergic Receptor
# Details: B2AR-expressing cells, cAMP HTRF, antagonist counterscreen; hits give high values
# Source text: The thyroid-stimulating hormone receptor (TSHR) is a member of the 7 trans-membrane-spanning receptor (7TMR) family of cell surface receptors. TSHR-mediated hyperthyroidism is important in thyroid pathology. The development of small molecule antagonists of TSHR may lead to therapeutic approaches for TSHR-mediated hyperthyroidism caused by constitutively activating mutations or stimulating auto-antibodies associated with Graves' disease. Graves' disease is the leading cause of hyperthyroidism and is caused by autoantibodies that stimulate TSHR (TsAbs) causing thyroid growth and unregulated overproduction of thyroid hormones and existing treatments have liabilities (agranulocytosis). In addition, TSHRs are known to be expressed in multiple extrathyroidal tissues including bone, brain, kidney, testis, fat and cells of the immune system but the role of the TSHR in these tissues is not clear. Therefore, TSHR antagonists/inverse agonists could be used as probes of extrathyroidal TSHR function. Finally, TSHR inverse agonists, which are a subclass of antagonists that inhibit agonist-independent (or basal or constitutive) TSHR signaling, could be used to inhibit TSH-independent signaling in patients with recurrent or metastatic thyroid cancer who are receiving thyroid hormone to suppress TSH. […]
# Beta-2 adrenergic receptor (Homo sapiens), sequence (P07550 whole entry, looked up): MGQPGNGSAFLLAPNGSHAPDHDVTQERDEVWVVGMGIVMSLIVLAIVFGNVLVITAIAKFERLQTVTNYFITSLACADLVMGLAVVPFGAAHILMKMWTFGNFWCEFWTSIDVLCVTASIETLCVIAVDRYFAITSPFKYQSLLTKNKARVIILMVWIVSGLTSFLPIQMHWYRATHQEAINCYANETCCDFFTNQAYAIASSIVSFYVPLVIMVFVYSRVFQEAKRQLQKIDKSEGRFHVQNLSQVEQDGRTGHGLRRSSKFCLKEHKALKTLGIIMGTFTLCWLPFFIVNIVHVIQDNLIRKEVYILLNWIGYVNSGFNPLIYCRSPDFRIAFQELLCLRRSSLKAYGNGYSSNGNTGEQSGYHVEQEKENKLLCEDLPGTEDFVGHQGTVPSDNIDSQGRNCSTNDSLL
smiles,measurement,value
N#CC(C#N)=NNc1ccc(-n2ccc(C(F)(F)F)n2)cc1,max inhibition,91.9% (active)
